Assay outcomes deposited in PubChem BioAssay by National Center for Advancing Translational Sciences (NCATS).
Hits are enriched below; roughly 19% of the tested compounds scored in any of these assays.
MCF10A rerep: A quantitative high throughput screen for small molecules that induce DNA re-replication in MCF 10a normal breast cells; MCF 10A DNA re-replication, Hoechst nuclear intensity, 48 h; Potency, µM (top dose mostly 46.1 µM), most hits filed as activators; hit rate 2.9% among 350,000; AID 624296, 2012; note: nearly all actives have a fitted effect of over 50% in size
TDP1 cell CPT: qHTS for Inhibitors of human tyrosyl-DNA phosphodiesterase 1 (TDP1): qHTS in cells in presence of CPT | Potency, µM (doses to about 46.2 µM), hits mostly inhibitors | chicken DT40 Tdp1-/-;hTDP1 cells + 20 nM CPT, ATP luminescence, 48 h | hit rate 12% among 420,000 | AID 686979, 2013; note: nearly all actives have a fitted effect of over 55% in size
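Cell growth measured by CellTiter-Glo luminescence after a minimum 48 h, 37 C compound exposure with 20 nM CPT in Tdp1-knockout DT40 cells stably expressing hTDP1, seeded 400/well; qHTS titration format.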
TDP1 cell noCPT: qHTS for Inhibitors of human tyrosyl-DNA phosphodiesterase 1 (TDP1): qHTS in cells in absence of CPT | DT40 Tdp1-/- hTDP1 cells, no CPT, ATP luminescence, 48 h | Potency, µM (top dose mostly 46.2 µM), usual class: inhibitors | hit rate 15% among 420,000 | AID 686978, 2013; note: nearly all actives have a fitted effect of over 55% in size
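Chicken DT40 Tdp1-/- cells stably complemented with human TDP1 were seeded at 400 cells/well with DMSO in place of 20 nM camptothecin. After compound pinning, cells grew at least 48 hr at 37 °C; viability read by CellTiter-Glo luminescence.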
SW480 rerep: A quantitative high throughput screen for small molecules that induce DNA re-replication in SW480 colon adenocarcinoma cells. Potency, µM (highest dose often 46.1 µM), usual class: activators. hit rate 1.8% among 340,000. SW480 DNA re-replication, Hoechst DNA content imaging, 48 h; note: nearly all actives have a fitted effect of over 55% in size
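Hoechst fluorescence of nuclei (405 nm excitation, 500-530 nm emission) measured by plate-scanning imager after 48 hr compound exposure at 37 C; re-replication scored as increased number of nuclei with elevated intensity.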
IL1B secr inh: qHTS for Inhibitors of Inflammasome Signaling: IL-1-beta AlphaLISA Primary Screen; AID 743279, 2014; hit rate 4.7% among 360,000; activity change, % at 57.5 µM; THP-1 LPS/ATP IL-1B secretion, AlphaLISA, 16 h; hits give low values; in the data active = activity change below about -50%; inconclusive = mostly about -30% to -49%
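Secreted IL-1B measured by AlphaLISA bead assay after 16 h compound exposure of THP-1 cells; compounds (final up to 57.5 uM) added 1 h before LPS (250 ng/mL) and ATP (1.25 mM) stimulation; lower signal means less secretion.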
Chronic BCR inh: qHTS Assay to Find Inhibitors of Chronic Active B-Cell Receptor Signaling. ABC-DLBCL IkBa-CBG/CBR reporter, luminescence ratio, 4 h. hit rate 0.05% among 340,000. AID 493014, 2011. Potency, µM (highest dose often 46.1 µM), hits mostly inhibitors; active = well fitted inhibition curve with a large enough effect in the signal ratio, with a control signal flat, not every such curve was filed as active; inconclusive = small, poorly fitted or top-dose-only effect, or effect the other way, or a change in a side signal; the % refers to the signal ratio
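TMD8 human ABC-DLBCL cells with doxycycline-inducible IκBα–green luciferase fusion and unfused red luciferase, in 0.5% FBS medium; compounds up to 46 uM, 4 h at 37C. Green/red luminescence ratio, filter-overlap corrected, fitted to concentration-response curves.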
Hits are given with their value; 0 = inactive; ? = inconclusive; - = no result shown; [ ] = another dose, or the depositor's remark. Unless noted, calls come from the whole dose curve; as a rule, active = well fitted curve in the direction sought with a large enough effect; inconclusive = small, poorly fitted or top-dose-only effect, or another doubt; inactive = no such curve, though single readings can be large; an effect the other way counts as inactive or inconclusive.

SMILES | MCF10A rerep | TDP1 cell CPT | TDP1 cell noCPT | SW480 rerep | IL1B secr inh | Chronic BCR inh
COC(=O)c1ccccc1NC(=O)c1cccc(NC(=O)c2ccc(Br)o2)c1C | 0 | 2.9µM | 1.8µM | 0 | 0 | ?
COc1ccccc1NC(=O)c1ccc(Cl)c(S(=O)(=O)N2CCOCC2)c1 | 0 | 0 | 0 | 0[9.22 µM] | 0 | 0
N#CCc1ccc(OC(=O)c2ccncc2)cc1 | 0 | 0 | 0 | 0 | 0 | -
CCn1c(=O)n(CC)c2cc(S(=O)(=O)N3CCc4ccccc43)ccc21 | 0 | 13µM | 18µM | 0 | 0 | 0
COc1cccc(C(c2c(NC(=O)c3ccco3)sc(C)c2C)N2CCOCC2)c1 (stereo not drawn) | 21µM | ? | ? | 0 | 0 | ?
O=c1[nH]c2ccc(NCc3ccccc3OCc3ccc(Cl)cc3)cc2[nH]1 | 0 | 23µM | ? | ? | 0 | ?
Cc1cc([N+](=O)[O-])ccc1NC(=O)c1cncc(Br)c1 | 0 | 0 | 0 | 0 | -67 | 0
Cc1ccc(NC(=O)COC(=O)C2(CC(=O)NC(C)(C)C)CCCC2)cc1C | 0 | ? | ? | 0 | -92.2 | ?
CCCCCCCCN1C(=O)[C@H](CC(=O)NCCCOCCCC)C[C@@]2(C(=O)OC)CCCCC=C12 | - | 13µM | 18µM | - | -78 | -
CC1CCCN(CCCNC(=O)c2coc3nc4ccccc4nc23)C1 (stereo not drawn) | 0 | 0 | 0 | 0 | 0 | ?
CCc1ccc(CNC(=O)C(CC)n2ccc3cc(S(=O)(=O)N4CCCCC4)ccc32)cc1 (stereo not drawn) | - | ? | 23.1µM | - | - | -
COc1ccc2[nH]c3c(N4CC(C)OC(C)C4)ncnc3c2c1 (stereo not drawn) | 0 | ? | 15µM | 0 | 0 | 0
Nc1nc(NCCc2ccc(O)cc2)nc2nc(-c3ccco3)nn12 | - | 15µM | 12µM | - | - | -
Cc1ccc(C)c(-c2cc(C(=O)N/N=C/c3cccnc3)c3ccccc3n2)c1 | 0 | ? | ? | 0 | 0 | 0
Cc1ccc(C)c(S(=O)(=O)N2CCN(CC(=O)Nc3ccc4c(c3)CCC4)CC2)c1 | ? | ? | ? | 0 | 0 | 0
CCN1CCCC1CNC(=O)c1cc(COc2ccc(C)c(C)c2)on1 (stereo not drawn) | ? | 0 | 0 | ? | 0 | 0
COCCNc1nc(NCc2cc(-c3ccc(OC)cc3)no2)c2sccc2n1 | - | ? | 18µM | - | ? | -
COC(=O)c1ccc(S(=O)(=O)N2Cc3ccccc3C2)cc1 | 0 | 0 | 0 | 0 | 0 | 0
O=C1NC(c2cccs2)Nc2sc3c(c21)CCCC3 (stereo not drawn) | ? | 4.11µM | 3.26µM | 0 | 0 | 0
COc1ccc(-c2cc(=O)c3cc(OC)ccc3o2)cc1 | 0 | 0 | 0 | 0 | 0 | ?
CCCCCCN1C[C@@H](n2cc(C3CC3)nn2)[C@H](O)C[C@@H]1c1ccc(Cl)cc1 | - | ? | ? | - | 0 | -
COc1ccc(C(=O)Nc2ccc3oc(-c4ccc(OC)cc4)nc3c2)cc1 | - | 0 | 0 | - | - | -
Cc1ccccc1S(=O)(=O)Cc1ccc(C(=O)N2CC(C)CC(C)C2)o1 (stereo not drawn) | 0 | ? | ? | 0 | 0 | 0
COc1ccc(-c2cc(=O)c3c(C)cc(O)cc3o2)cc1 | 0 | ? | ? | 0 | 0 | -
CC(O)CNc1nc2ccccc2n1-c1ncnc2sc3c(c12)CCC3 (stereo not drawn) | 0 | 16µM | 29µM | 0 | ? | ?
SMILES | MCF10A rerep | TDP1 cell CPT | TDP1 cell noCPT | SW480 rerep | IL1B secr inh | Chronic BCR inh
COc1ccc(C=Cc2ccc3ccccc3n2)c(OC)c1 | - | 0 | 23µM | - | 0 | -
O=C(NCc1ccc(Cl)cc1)c1ccc(CSCc2cccc(Cl)c2)o1 | - | 0 | ? | - | - | 0
Clc1cccc(-c2ccc(-c3nc4ccccn4c3NCc3ccccc3)cc2)c1 | 16µM | 16µM | 23µM | ? | ? | ?
COc1ccc(N(CC(=O)Nc2ccc(S(=O)(=O)N3CCOCC3)cc2)S(=O)(=O)c2ccccc2)cc1 | 0 | 16µM | 18µM | 0 | 0 | 0
Cc1nc(N2CCC(C)CC2)c2c(C)c(C(=O)Nc3ccc4c(c3)OCCO4)sc2n1 | 0 | ? | ? | 0 | ? | 0
Cc1ccc(NC(=O)c2ncn(CCCN(C)CCc3ccccn3)n2)cc1C | 0 | 0 | 0 | 0 | 0 | -
O=C(NCC1(N2CCOCC2)CCCCC1)c1cnn(-c2nccc(-c3cccs3)n2)c1C1CC1 | - | ? | 21µM | - | - | -
CCN(CC)c1nc(-c2ccccn2)nc(-c2ccccc2)c1C#N | 0 | 18µM | 3.3µM | 0 | ? | 0
COc1ccc(Nc2nc(N3CCCCC3)nc(N3CCCCC3)n2)c(OC)c1 | 0 | 0 | 0 | 0 | 0 | 0
O=C1OC(c2ccc3ccccc3c2O)(c2ccc3ccccc3c2O)c2ccccc21 | ? | 5.8µM | 5.2µM | ? | -51 | -
O=C(c1ccc(=O)[nH]c1)N1CCN(S(=O)(=O)c2ccc3ccccc3c2)CC1 | ? | 0 | 0 | 0 | 0 | 0
